Tests used:
Settings in all cases: Compound Concentration (nM):1000
[1] = test system: PAK1
[2] = test system: PAK2
[3] = test system: PAK3
[4] = test system: PAK4
[5] = test system: PAK6
[6] = test system: PAK7
[7] = test system: T1, PCTK1
T1 construct: gene CDK16

[8] = test system: T2, PCTK2
T2 construct: gene CDK17

[9] = test system: T3, PCTK3
T3 construct: gene CDK18

[10] = test system: PDGFRA
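Also: KINOMEscan scanMAX binding as percent activity remaining versus control; lower means stronger binding.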

| Structure (SMILES) | Percent Control [1] [%] | Percent Control [2] [%] | Percent Control [3] [%] | Percent Control [4] [%] | Percent Control [5] [%] | Percent Control [6] [%] | Percent Control [7] [%] | Percent Control [8] [%] | Percent Control [9] [%] | Percent Control [10] [%] |
| --- | --- | --- | --- | --- | --- | --- | --- | --- | --- | --- |
| CC1=C(C(=O)Nc2ccc3[nH]ncc3c2)C(c2ccc3ccccc3c2)CC(=O)N1 (centres unmarked) [GSK270822A] | 85 | 93 | 79 | 85 | 89 | 83 | 89 | 100 | 96 | 100 |
| Nc1ncnc2occ(-c3ccc(NC(=O)Nc4cc(C(F)(F)F)ccc4F)cc3)c12 [GW770249X] | 100 | 100 | 31 | 100 | 100 | 100 | 82 | 29 | 31 | 1.4 |
| COc1cccc(-n2ncc3c(N/N=C/c4ccncc4)ncnc32)c1 [GW784752X] | 100 | 100 | 100 | 100 | 96 | 100 | 25 | 70 | 100 | 36 |
| CCS(=O)(=O)c1ccc(OC)c(Nc2ncc(-c3cccc(OC)c3)o2)c1 [GW580509X] | 100 | 100 | 100 | 100 | 96 | 100 | 100 | 100 | 100 | 69 |
| O=C1Nc2ccc(C(=O)c3ccco3)cc2C1=Cc1cc(Cl)c(O)c(Cl)c1 [GW406108X] | 100 | 80 | 100 | 100 | 80 | 100 | 100 | 100 | 91 | 79 |
| CC1=C(C(=O)Nc2ccc3[nH]ncc3c2)C(c2ccc(Cl)c(Cl)c2)CC(=O)N1 (centres unmarked) [GSK299115A] | 94 | 84 | 96 | 82 | 79 | 91 | 85 | 100 | 93 | 100 |
| CC(C)COC(=O)c1ccc2c(c1)/C(=C/Nc1ccc(S(N)(=O)=O)cc1)C(=O)N2 [GW416981X] | 100 | 100 | 100 | 100 | 100 | 97 | 0.6 | 16 | 60 | 55 |
| O=C(Nc1n[nH]c2nc(-c3ccc(O)cc3)c(Br)cc12)C1CC1 [SB-725317] | 89 | 60 | 71 | 100 | 100 | 100 | 24 | 62 | 77 | 29 |
| C/C(Nc1ccc(S(N)(=O)=O)cc1)=C1/C(=O)Nc2ccccc21 [GW335962X] | 82 | 80 | 64 | 89 | 85 | 100 | 23 | 100 | 78 | 6.1 |
| COc1ccc2cc(-c3c(-c4ccncc4)nc(-c4ccc(S(C)(=O)=O)cc4C)n3C)ccc2c1 [SB-633825] | 87 | 85 | 12 | 81 | 97 | 87 | 74 | 100 | 100 | 91 |
| NS(=O)(=O)c1ccc(N/N=C2\C(=O)Nc3ccc(C(=O)NCCc4c[nH]cn4)cc32)cc1 [GW300660X] | 100 | 81 | 100 | 100 | 100 | 100 | 2.2 | 100 | 100 | 54 |
| CN1CCN(C(=O)c2ccc(NC(=O)Nc3ccc(N(C)c4ccnc(Nc5ccc(CS(C)(=O)=O)cc5)n4)cc3)cc2)CC1.Cl [GW830263A] | 92 | 50 | 0 | 46 | 92 | 67 | 76 | 91 | 96 | 2 |
| Cc1cc(O)cc(C)c1/C=C/c1cncc(C(N)=O)c1 [GW435821X] | 99 | 100 | 84 | 100 | 98 | 100 | 100 | 100 | 93 | 18 |
| COc1cc(/C=N/Nc2ncnc3[nH]ncc23)ccc1O [GW578748X] | 100 | 97 | 58 | 100 | 100 | 100 | 100 | 100 | 100 | 7.6 |
| COc1cccc(-c2c[nH]c3c(N/N=C/c4ccncc4)ncnc23)c1 [GW814408X] | 100 | 94 | 1.9 | 100 | 100 | 100 | 28 | 75 | 100 | 8.2 |
| CN(C)c1cc2c(Nc3ccc4c(cnn4Cc4ccccc4)c3)ncnc2cn1 [GW282974X] | 89 | 79 | 26 | 98 | 87 | 88 | 87 | 100 | 100 | 100 |
| Cl.O=C(Nc1ccc(Oc2ccc3[nH]c(NC(=O)c4ccccc4)nc3c2)cc1)Nc1cc(C(F)(F)F)ccc1F [GW709042A] | 93 | 90 | 5.9 | 100 | 96 | 100 | 100 | 100 | 96 | 35 |
| COc1ccc2[nH]c3c4[nH]c5ccc(OC)cc5c4c4c(c3c2c1)C(=O)NC4=O [GW296115X] | 70 | 91 | 4.2 | 90 | 100 | 91 | 99 | 72 | 80 | 11 |
| Cl.O=C(Nc1ccc(Oc2ccc3[nH]c(NC(=O)c4ccco4)nc3c2)cc1)Nc1cc(C(F)(F)F)ccc1F [GW683134A] | 100 | 100 | 5.6 | 100 | 92 | 100 | 100 | 100 | 100 | 11 |
| NS(=O)(=O)c1ccc(N/N=C2\C(=O)Nc3ccc(C(=O)NCc4ccncc4)cc32)cc1 [GW300657X] | 100 | 100 | 63 | 100 | 81 | 87 | 0.2 | 22 | 68 | 27 |

Source: paper PMC7826789 (International Journal of Molecular Sciences, 2021)
